The text below walks through data of PubChem BioAssay AID1508633 (National Center for Advancing Translational Sciences (NCATS), 2021).

Results filed as inconclusive are left out. Calls of active or inactive are those of the source. Calls follow the shape of the dose curve; as a rule, active = well fitted inhibition curve with a large enough effect; inconclusive = small, poorly fitted or top-dose-only effect; inactive = no such curve, though single readings can be large or run the other way.

The test system of the test is zebrafish ABCB5 (Abcb5) multidrug transporter. In words: qHTS for characterization and localization of zebrafish homologs of the human ABCB1 multidrug transporter: ABCB5 transfected cells. To be noted: CellTiter-Glo luminescence viability, 72 h. An excerpt:
The zebrafish has emerged as a potential model to study the blood-brain barrier (BBB) given its similarities with mammalian systems. However, little information has been available with regard to homologous ATP-binding cassette transporters expressed at the zebrafish BBB. Two transporters that are highly expressed at the human BBB are P-glycoprotein (P-gp, encoded by the ABCB1 gene) and ABCG2 (encoded by the ABCG2 gene). In this study, we focus on characterization of P-gp homologs in the zebrafish, which has two genes that are homologous to human ABCB1 - abcb4 and abcb5. We generated stably-transfected cell lines to determine their substrate specificities. […] Zebrafish abcb4 also colocalized with claudin 5 expression in brain endothelial cells.
A high-throughput screen was performed as previously described on empty vector transfected cells, P-gp-overexpressing MDR-19 cells and cells transfected with full-length zebrafish abcb4 (ZF Abcb4) or abcb5 (ZF Abcb5). Briefly, cells were plated into 1536-well plates at a density of 500 cells/well in 5 uL media. […] CellTiter-Glo reagent (Promega) was dispensed into the wells, incubated for 5 min and luminescence was read on a ViewLux instrument (Perkin-Elmer). […]
A general note: qHTS replaces the single test concentration by a dilution series.

With `C[C@@H]1[C@@H](CC(C[C@H]2O[C@@H]3O[C@]4(C)CC[C@@H]5[C@H](C)CC[C@@H]([C@H]2C)[C@@]35OO4)C[S+](=O)([O-])c2ccc(COC(=O)N(C)C)cc2)O[C@@H]2O[C@]3(C)CC[C@H]4[C@H](C)CC[C@@H]1[C@@]24OO3` (some centres not stated), the Potency was 590 nM (active). Turning to `C=CCON=C(C[C@H]1O[C@@H]2O[C@]3(C)CC[C@@H]4[C@H](C)CC[C@@H]([C@H]1C)[C@@]24OO3)[C@H]1O[C@@H]2O[C@]3(C)CC[C@H]4[C@H](C)CC[C@@H]([C@@H]1C)[C@@]24OO3`, the Potency is 526 nM (active).
